This is an account of results in PubChem BioAssay AID460 (PCMD, 2006).

By inhibition is commonly meant the relative decrease from the control value, in per cent.

Molecules are shown by their SMILES. Hit rate of the full screen: of about 58,000 compounds, about 100 (0.17%) were called active. This excerpt belongs to a sample that is enriched for actives. A number with no mark means an inactive call. No stated cut-off is given here; in the data, active means inhibition above about 45%; inactive means the rest. Where a SMILES comes first, the peptide text is derived from it. The star is where a group is joined. Bz = O=C(c1ccccc1)*

Chain of Procathepsin L (Homo sapiens) (P07711 114-288 limits assumed): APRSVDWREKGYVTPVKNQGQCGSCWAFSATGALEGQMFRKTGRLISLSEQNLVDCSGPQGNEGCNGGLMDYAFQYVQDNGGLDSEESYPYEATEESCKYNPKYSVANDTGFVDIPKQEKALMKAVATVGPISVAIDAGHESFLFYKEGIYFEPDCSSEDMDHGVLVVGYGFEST
Chain of Procathepsin L (Homo sapiens) (P07711 292-333 limits assumed): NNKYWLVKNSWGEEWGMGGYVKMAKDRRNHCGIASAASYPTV

This test has as its target Procathepsin L (Homo sapiens) (UniProt P07711). The experiment in a line: inhibitors of human cathepsin L, biochemical (AID 460).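 Further: 0% = enzyme with no compound and 100% = no enzyme blank.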 The following applies: purified cathepsin L, fluorogenic substrate, fluorescence; hits give high values;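 tested at 10 µM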.
For `C=CCn1c(COc2ccccc2F)nnc1SCC(=O)N1CC(=O)Nc2ccccc21`, the inhibition was 2.58%.

As for `COC(=O)C(C)C1Sc2ccccc2NC1=O` (stereo not given), the inhibition is -1.59%.

Take `c1ccc(-n2ncc3c2ncn2c(C4CCCCC4)nnc32)cc1`: the inhibition was 1.98%.

For the compound `Cc1cccc(N2C(=O)SC(N(CC(=O)O)c3cccc(C)c3)C2=O)c1` (stereo not given), the inhibition was 18.4%.

As to `Cc1ccc(N2C(=O)CC(NCc3ccc4c(c3)OCO4)C2=O)cc1Cl` (stereo not given), the inhibition was -2.37%.

In the case of `CCN(Cc1ccccc1)C(=O)CSc1nc(C)cc2c1C(=O)OC2`, the inhibition is 5.38%.

For the compound `CSCCC(NS(=O)(=O)/C=C/c1ccccc1)C(=O)N1CCC(C)CC1` (stereo not given), the inhibition was 7.86%.

Turning to `Cc1cc(NC(=O)c2cnn3cccnc23)n(-c2ccccc2)n1`, the inhibition is 1.38%.

For the compound `CCS(=O)(=O)N1CCN(C(=O)c2cccs2)CC1`, the inhibition was 3.99%.

Consider `COc1ccc(OC)c2c(N)c(C#N)c(C(F)(F)C(F)(F)F)nc12`, for which the inhibition is -8.11%.

`CC(C)Cc1nc(N2CCOCC2)c(C#N)c2c1CCC2`: the inhibition was -1.22%.

For the compound `CC(=O)N=c1ncn(CC(COC(C)=O)OC(C)=O)c2nc[nH]c12` (stereo not given), the inhibition was -1.89%.

Take `COc1ccc(NC(=O)CN2CCN(S(=O)(=O)c3ccc(F)cc3)CC2)cc1Cl`: the inhibition was 20.1%.

For the compound `N#Cc1c(N)n(CCOC(=O)c2ccc(Cl)cc2)c2nc3ccccc3nc12`, the inhibition is -4.03%.

In the case of `CCC(C)n1[nH]c(=O)c2c(C)cc(C)nc21` (stereo not given), the inhibition is 12.4%.

With `COc1ccc2c(c1OC)C(=O)N(c1ncn[nH]1)C2`, the inhibition is 2.08%.

On to `Cc1ccc2nc3n(c(=O)c2c1)CCC3`, for which the inhibition was 14.4%.

On to `CCn1c(SCC(=O)Nc2nc3ccc(OC)cc3s2)nnc1-c1ccoc1C`, for which the inhibition is 19.9%.

For `Cc1cccc(OCc2nnc(SCc3nc4cc(C(F)(F)F)ccc4c(=O)[nH]3)o2)c1`, the inhibition is -0.3%.

For `CCN(CC)CCCNC(=O)c1cc(-c2cccc(Cl)c2)on1`, the inhibition was 10.3%.

Consider `CC(=O)Nc1ccc(S(=O)(=O)N2CCN(C3CCCCCCC3)CC2)cc1`, for which the inhibition was 7.05%.

For the compound `Cc1nnc(SCC(=O)N(C(C)C)C(C)C)nc1C`, the inhibition is 6.66%.

On to `CC(=O)Oc1ccc2c(C)c(CC(C)O)c(=O)oc2c1` (stereo not given), for which the inhibition was -70.3%.

`c1ccc(-c2noc(-c3cccs3)n2)nc1`: the inhibition is 0.38%.

In the case of `O=C(O)C1CC=CCC1C(=O)NCCc1ccccc1` (stereo not given), the inhibition was -8.83%.

Take `COCc1cc(C)nc(SCC(=O)Nc2cccc(C)c2)c1C#N`: the inhibition is 10.9%.

Consider `Cc1ccc(S(=O)(=O)C2(S(=O)(=O)c3ccc(C)cc3)CCCC2)cc1`, for which the inhibition is -3.77%.

Consider `Cc1noc(C)c1C(=O)NC(C)c1ccc2c(c1)OCO2` (stereo not given), for which the inhibition is 19.1%.

Take `O=C(c1ccc2c(c1)N(Cc1ccc(F)cc1)C(=O)CS2)N1CCOCC1`: the inhibition was -0.56%.

Regarding `Cc1cccc(N(CC(O)CN(C)C)S(=O)(=O)c2ccccc2)c1` (stereo not given), the inhibition was -0.65%.

As for `Cc1cc(C(F)(F)F)nn1-c1nc(-c2ccco2)cc(C(F)(F)F)n1`, the inhibition is 1.46%.

For `CN(C(=O)C1CCOC1)c1nnc(-c2cccnc2)s1` (stereo not given), the inhibition was 49.5% (active).

For the compound `CC1(C)CC(=O)C(C=NCc2cccnc2)=C(O)C1`, the inhibition was 3%.

In the case of `CCCC(=O)N1c2ccccc2NC2=C(C(=O)CCC2)C1c1ccc(F)cc1` (stereo not given), the inhibition is 3.55%.

Turning to `Cc1ccc(-c2cc(C(F)(F)F)n3nc(C(=O)N4CCCC4)cc3n2)cc1`, the inhibition was -2.27%.

As to `CCOc1cccc(=O)c2c(C)n(CC3CCCO3)c(C)c12` (stereo not given), the inhibition is -0.25%.

On to `CN(CCCC(=O)Nc1nccs1)S(=O)(=O)c1ccc(Cl)cc1`, for which the inhibition is -4.71%.

For the compound `CCn1c(-c2cc(OC)ccc2OC)csc1=Nc1c(C)n(C)n(-c2ccccc2)c1=O`, the inhibition is -2.42%.

As to `O=C(NC(Cc1ccccc1)C(=O)N1CCCC1C(=O)O)c1ccccc1` (stereo not drawn) (Bz-Phe-Pro-OH; configuration not given here), the inhibition is 17.6%.

As to `CC(C)NS(=O)(=O)c1ccc(OCC(=O)Nc2ccc3c(c2)OCCO3)cc1`, the inhibition was 16.4%.

Turning to `CSc1cccc(NC(=O)C2CCCN2S(=O)(=O)c2ccc3c(c2)CCC(=O)N3)c1` (stereo not given), the inhibition was 7.66%.

As for `CCCn1c(=NC(C)=O)c(C(=O)OCC)cc2c(=O)n3ccccc3nc21`, the inhibition is -149%.

With `COc1cccc(N2C(=O)C3CCCN3C2c2ccc(F)cc2)c1` (stereo not given), the inhibition is -5.29%.

With `CCCCCCC(=O)N(O)C1CC(=O)N(c2ccccc2)C1=O` (stereo not given), the inhibition was -5.53%.

For the compound `Fc1ccc2[nH]c3c(N4CCN(Cc5ccc6c(c5)OCO6)CC4)ncnc3c2c1`, the inhibition is -9.64%.

Consider `CCN(CC)S(=O)(=O)c1cccc(C(=O)Nc2ccccc2)c1`, for which the inhibition is -8.69%.

On to `CC1CCN(Cc2nc3c(c(=O)n(C)c(=O)n3C)n2Cc2cccc3ccccc23)CC1`, for which the inhibition is 0.14%.

On to `CCOC(=O)C1=C(C)NC(=O)N(C(C)=O)C1c1ccc(Cl)cc1` (stereo not given), for which the inhibition was 12.8%.

Regarding `Fc1c(F)c(C(F)(F)F)c(F)c(F)c1N1CCN(c2ccc3nnc(C(F)(F)F)n3n2)CC1`, the inhibition is -17%.

On to `CCCCOc1ccc(-c2ncc(C(=O)OCC)c(N)n2)cc1`, for which the inhibition is 4.53%.

In the case of `Cc1c(C)c2cc3c4c(oc3c(C)c2oc1=O)CCCC4`, the inhibition is 2.98%.

Take `Cn1c(/C(C#N)=C2/CCCCCN2)nc2ccccc21`: the inhibition was -2.23%.

Take `C[C@H](NC(=O)OC(C)(C)C)c1nnc(SCC(N)=O)o1`: the inhibition was 9.7%.

For the compound `Cc1ccccc1-c1ccc(Nc2ccc(C(=O)N3CCOCC3)cc2)nn1`, the inhibition is -0.35%.

For `COc1ccccc1-c1cc(C(=O)N2CCCCC2)no1`, the inhibition is -3.35%.

In the case of `CCC(=O)Nc1ccc(C(=O)CSc2nnc(CNc3ccc(Cl)cc3)o2)cc1OC`, the inhibition is 9.8%.

As to `Cc1ccc(-n2nc3c(c2NC(=O)c2ccc4c(c2)OCO4)CSC3)c(C)c1`, the inhibition was -0.76%.

Take `CCOc1cccc(-c2nn3c(-c4ccccn4)nnc3s2)c1`: the inhibition was 20.7%.

With `O=C(NCC1CCCO1)C(C(=O)c1ccccc1)n1cc(Cl)ccc1=O` (stereo not given), the inhibition was -10.2%.

As to `COc1ccc(NC2CC(=O)N(C)C2=O)cc1` (stereo not given), the inhibition was 4.64%.

Turning to `COc1ccccc1CNC(=O)C1CCN(S(C)(=O)=O)CC1`, the inhibition was 2.28%.

Take `CN1c2ccccc2-c2nc3ccccc3n2C1c1ccco1` (stereo not given): the inhibition is -450%.

`Cc1ccc(-c2nnn(CC(=O)N(CCO)C(C(=O)NC(C)(C)C)c3ccncc3)n2)cc1` (stereo not given): the inhibition was -1.4%.

For `Cc1ccc(C2(c3ccc(C)cc3)NC(=O)N(Cc3c(C)noc3C)C2=O)cc1`, the inhibition was 13.3%.

On to `O=C(CN1C(=O)CCC1=O)Nc1ccc(S(=O)(=O)N2CCOCC2)cc1`, for which the inhibition was 5.22%.

With `CC(=O)N1C(=O)C2(Nc3ccccc3N2)c2ccccc21`, the inhibition was 1.65%.

On to `COC(=O)c1ccc(CN(c2ccccc2OC)S(=O)(=O)c2cccs2)o1`, for which the inhibition is 14%.

Take `N#Cc1c2c(c(N3CCN(CCO)CC3)n3c1nc1ccccc13)CCCC2`: the inhibition is 10.1%.

Take `c1ccc2cc(OCCN3CCCC3)ccc2c1`: the inhibition is 17.4%.

For `CC(C)c1ccc(OCC(O)Cn2cnc3ccccc32)cc1` (stereo not given), the inhibition is -5.57%.

For `CCOC(=O)CCc1c(C)c2ccc(OCc3nn[nH]n3)c(C)c2oc1=O`, the inhibition was -20.7%.

In the case of `CCOC(=O)c1c(C)nc(-c2ccccc2)nc1NC(=O)C(C)C`, the inhibition was 22.7%.

As to `COc1ccc(S(=O)(=O)Nc2ccc3c(c2)OCO3)cc1Cl`, the inhibition is 3.1%.

As for `CCC1CCCCN1CCNS(=O)(=O)c1ccc2c(c1)CCN2C(C)=O` (stereo not given), the inhibition was 12.7%.

In the case of `NC(=O)c1ccsc1NC(=O)c1ccco1`, the inhibition was 3.89%.

With `CC(C)(C)c1cc(CN2CCN(CCC#N)CC2)cc(C(C)(C)C)c1O`, the inhibition is 4.94%.

`N#CC(C(=O)c1ccc(S(=O)(=O)N2CCCCCC2)cc1)c1nc2ccccc2[nH]1` (stereo not given): the inhibition was -6.58%.

In the case of `C=CCOc1nc2c(c(=O)n(C)c(=O)n2C)n1Cc1ccc(Cl)cc1Cl`, the inhibition is 31.1%.

With `Clc1ccccc1CSc1nnc(-c2ccco2)c(-c2ccco2)n1`, the inhibition is 49.7% (active).

Take `N#Cc1c(NC(=O)CCCN2C(=O)c3ccccc3C2=O)oc(-c2ccccc2)c1-c1ccccc1`: the inhibition was 4.96%.

As for `COc1ccc(CCNc2ncnc3nc[nH]c23)cc1OC`, the inhibition was -2.05%.

Consider `CCCC(=O)C1=C(N(C)c2ccccc2)CC(C)(C)C(C(=O)OC)C1=O` (stereo not given), for which the inhibition was -1.31%.

For `CC(C)CCNC(=O)C1CCCN(S(=O)(=O)c2ccc(F)cc2)C1` (stereo not given), the inhibition was 9.49%.

As to `Cc1cnc(C(=O)OCC(=O)Nc2ccc(Cl)cc2Cl)cn1`, the inhibition is -0.6%.

With `O=c1cccc(-c2ccc(Br)cc2)o1`, the inhibition is 11.7%.

Take `CC(NC(=O)Nc1ccccc1)c1ccccc1` (stereo not given): the inhibition is 1.63%.

As to `COc1ccc(CN2CN(C(C)C)CSC2=S)cc1`, the inhibition is 17%.

Take `COc1ccc(-c2nc(CS(=O)CC(=O)NCc3ccccn3)c(C)o2)cc1` (stereo not given): the inhibition is 32.3%.

On to `CCOc1cccc(C(=O)Nc2cccnc2)c1`, for which the inhibition was -6.37%.

Consider `COc1ccc(-c2nnc(SC(C)C#N)o2)cc1` (stereo not given), for which the inhibition is 9.86%.

Regarding `CCOC(=O)C(CCOc1cccc(CC)c1)C(=O)OCC`, the inhibition is 20.3%.

Regarding `COC(=O)c1cc(S(=O)(=O)NC2CCN(Cc3ccccc3)CC2)cn1C`, the inhibition was -7.14%.

For the compound `CCc1nnc(NC(=O)CCC(=O)O)s1`, the inhibition is 3.51%.

Take `CN(Cc1ccccc1)Cc1ccccc1F`: the inhibition is 6.62%.

`Cc1cc2cc(CNC(=O)c3ccc(S(=O)(=O)N4CCOCC4)cc3)ccc2[nH]1`: the inhibition is 4.06%.

As for `COC(=O)c1c(NC(=O)c2cccs2)sc2c1CCCC2`, the inhibition was -9.15%.

For the compound `O=C(CS(=O)(=O)c1cn(Cc2cccc(F)c2)c2ccccc12)N1CCCCC1`, the inhibition was 17.3%.

Regarding `COc1ccc(-c2nnn(Cc3nc(N)nc(N4CCCCC4)n3)n2)cc1`, the inhibition is -3.62%.

Regarding `CCOc1ccc(C(=O)Nc2ccncc2)cc1`, the inhibition was 21.4%.

In the case of `O=C(NCCCNC(=O)NC1CCCCC1)NC1CCCCC1`, the inhibition is 4.27%.

Take `CCCC1CC(C)(C(=O)Cn2[nH]c(=O)ccc2=O)OC1=O` (stereo not given): the inhibition is 3.89%.

Turning to `CCOc1ccccc1C1NC(=O)NC(C)=C1C(=O)OCc1ccco1` (stereo not given), the inhibition was 16.9%.

Consider `Fc1ccccc1OCCCCn1cncn1`, for which the inhibition was -6.79%.

For the compound `CC1(C)Oc2ccc3ccc(=O)oc3c2/C(=C/NCCO)C1=O`, the inhibition is 14.3%.

Consider `C[N+](C)(C)CCNC(=O)c1c(O)c2c([nH]c1=O)CCCC2`, for which the inhibition was 8.42%.
